High-throughput results: PubChem, The Scripps Research Institute Molecular Screening Center
DAX1 inh-1 = blocks DAX1 repression of SF-1 activated StAR promoter; HEK293T StAR-luciferase reporter, SF-1/DAX-1 repression relief; inhibition, % at 6.8 µM; 370,000 tested, 1.1% active;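 active = inhibition above the mean over all tested compounds plus 3 SD, cut at about 3.6% in these data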;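 also: higher inhibition means more luminescence from relief of DAX-1 repression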
DAX1 inh-2 = inhibitors of human orphan nuclear receptor DAX1 (NR0B1); HEK293 Gal4-DAX1 luciferase reporter, luminescence; inhibition, % at 6.75 µM; 340,000 tested, 0.99% active;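 active = inhibition above the mean over all tested compounds plus 3 SD, cut at about 4.2% in these data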;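 also: inhibition shows as a rise in luminescence from relieved DAX1 repression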
hcDAF12 agonist = activates DAF-12 receptor from parasite H. contortus. HEK293 hcDAF-12 lit1-tk-luc reporter, luminescence; 0% DMSO, 100% Δ7-dafachronic acid. activation, % at 6.8 µM. 370,000 tested, 1.4% active;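 active = activation above the mean of all tested compounds plus 3 SD, cut at about 5.5% in these data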
hgDAF12 agonist = agonists of H. glycines DAF-12 nuclear receptor. HEK293 GAL4-hgDAF12 UAS-luciferase reporter, agonist luminescence; normalized to butyrate control. activation, % at 6.8 µM. 370,000 tested, 1.8% active. AID 687014;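 active = activation above a cutoff set at the mean of all screened compounds plus 3 SD, cut at about 10% in these data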
ssDAF12 agonist = activates DAF-12 receptor from parasite S. stercoralis | HEK293 ssDAF-12/GRIP1 lit1-tk-luc reporter, luminescence; % of 3 µM dafachronic acid response | activation, % at 6.8 µM | 370,000 tested, 1% active;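 active = activation above the mean over all tested compounds plus 3 SD, cut at about 0.9% in these data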
DAX1 conf = confirmation of human DAX1 (NR0B1) inhibitors. shares compounds with DAX1 inh-1. HEK293T StAR-promoter luciferase reporter, SF-1/DAX-1 repression. inhibition, % at 6.8 µM. 2,400 tested, 87% active;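 active = inhibition above the average of every tested compound plus 3 SD, cut at about 3.8% in these data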;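 also: active compounds raise luminescence by relieving repression of the StAR reporter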
Target sequence (P51843 whole entry, looked up): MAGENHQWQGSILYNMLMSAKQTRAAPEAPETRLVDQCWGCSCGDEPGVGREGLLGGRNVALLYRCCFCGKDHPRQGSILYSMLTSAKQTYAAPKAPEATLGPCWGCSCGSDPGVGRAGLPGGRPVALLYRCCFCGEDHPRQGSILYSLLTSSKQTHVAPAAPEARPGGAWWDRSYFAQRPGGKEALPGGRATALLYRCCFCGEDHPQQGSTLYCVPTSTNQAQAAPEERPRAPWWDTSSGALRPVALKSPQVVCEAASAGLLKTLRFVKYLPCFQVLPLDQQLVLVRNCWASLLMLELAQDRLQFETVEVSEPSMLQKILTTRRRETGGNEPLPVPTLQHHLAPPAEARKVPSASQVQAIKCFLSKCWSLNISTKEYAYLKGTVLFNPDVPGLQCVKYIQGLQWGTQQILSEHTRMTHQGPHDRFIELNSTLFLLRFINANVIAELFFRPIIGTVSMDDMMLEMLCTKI
SF1 AF2mut Luc = nonselective inhibitor or artifact in SF-1 mutant DAX1 counter-screen. shares compounds with DAX1 inh-1. AID 652136. 2,400 tested, 78% active. inhibition, % at 6.8 µM. HEK293 StAR-luciferase, SF-1 AF2 mutant, luminescence;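 active = inhibition above the mean of all tested compounds plus 3 SD, cut at about 3% in these data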
Hits are given with their value; . = inactive; / = not tested or not shown. Most compounds without a hit are left out; they make up all but 4.1% or so of the library.

SMILES	DAX1 inh-1	DAX1 inh-2	hcDAF12 agonist	hgDAF12 agonist	ssDAF12 agonist	DAX1 conf	SF1 AF2mut Luc
COC(CNC(=O)[C@H](Cc1ccccc1)NC1(C(=O)NC2CCCCC2)CCC1)OC	/	/	.	.	.	/	/
CCC(=O)N(C)C[C@@H]1[C@H](c2ccc(C3=CCCCC3)cc2)[C@H](CO)N1C(=O)CC	.	/	.	.	.	/	/
O=C(CSc1nnc(-c2ccncc2)o1)Nc1cc(F)ccc1F	4.9	.	.	13	.	5.2	5.9
C=CCNc1nnc(-c2ccncc2)s1	.	.	.	.	.	/	/
Cc1ccnc2nc(C(=O)Nc3ccc4c(c3)OCO4)nn12	4.6	.	.	.	.	8.9	5.2
CCOC(=O)c1ccc(NC(=O)N2CCCCCC2)cc1	5.0	.	.	.	.	14	8.0
O=S(=O)(c1ccc(F)cc1)n1c(CN2CCOCC2)nc2ccccc21	.	/	.	.	.	/	/
CN1CCN(c2nc3ccccc3nc2NS(=O)(=O)c2ccc(Br)cc2)CC1	.	.	.	.	.	/	/
CCN(CC)C(=O)CC[C@H]1CC[C@]2(CCCN(Cc3cccc4ccccc34)C2)O1	.	/	.	.	.	/	/
COC(=O)[C@@]12CCCCC3=C1N(CCC3)C(=O)[C@H]2CC(=O)NCCc1ccccc1OC	.	/	.	.	.	/	/
CCOC(=O)N1CCN(C(=O)C[C@H]2C[C@@]3(C(=O)OC)C(=C[C@H](COCc4ccccc4)O[C@@H]3C)N(Cc3cccc4ccccc34)C2=O)CC1	.	/	.	.	.	/	/
CC(=O)c1ccc(NC(=S)NCCc2ccc(S(N)(=O)=O)cc2)cc1	.	.	.	.	.	/	/
CCN(C[C@H]1N[C@@](C)(C(=O)OC)[C@H]2C(=O)N(Cc3ccccc3)C(=O)[C@@H]12)C(=O)COC	5.9	.	.	.	.	.	.
Cc1cccc2nc(COc3ccc4ccccc4c3Br)cn12	4.8	6.5	6.0	.	.	12	7.3
COc1ccc(-c2cc(NC=O)c3ncc(-c4ccc(OC)c(OC)c4)n3c2)cc1OC	.	/	.	.	.	/	/
O=C1c2ccccc2C(c2nnnn2Cc2ccccc2)N1CCOc1ccccc1 (stereo unspecified)	7.2	/	8.2	19	.	6.5	4.1
COc1ccc(C(=O)Nc2cccc(/C(C)=N\NC(=O)c3ccoc3C)c2)cc1OC	12	.	.	13	.	.	.
C/C(=N\Nc1ccc(C(=O)O)cc1)c1ccc(-n2ccnc2)cc1	6.8	.	.	12	.	8.3	5.3
COc1ccc(C(=O)n2cnc3ccccc32)cc1Br	.	.	.	.	.	/	/
Cc1ccnc2nc(C(=O)OCCOc3ccc(Cl)cc3)nn12	.	.	.	.	.	/	/
CC(=O)c1ccc(OCc2cc(C(=O)NC(C)c3cnn(C)c3)no2)cc1 (stereo unspecified)	.	.	.	.	.	/	/
Cc1cccc(C)c1N1C(=O)c2ccccc2NC(=O)C1C(=O)NCCc1ccccc1F (stereo unspecified)	4.7	/	.	.	.	.	.
CCN(c1ccc(OCC(=O)OCC(=O)c2c(N)n(C)c(=O)n(C)c2=O)cc1)S(=O)(=O)c1ccccc1	5.2	.	.	.	.	.	.
COc1cccc(-c2csc(NC(=O)C3CC3)n2)c1	5.2	.	.	12	.	7.0	5.8
O=C(c1cc(-c2ccc(Cl)cc2)nc2ccccc12)N1CCN(c2ncccn2)CC1	.	/	.	.	.	/	/
SMILES	DAX1 inh-1	DAX1 inh-2	hcDAF12 agonist	hgDAF12 agonist	ssDAF12 agonist	DAX1 conf	SF1 AF2mut Luc
O=c1cc(-c2ccc(O)c(O)c2)oc2ccc3ccccc3c12	8.4	.	.	10	.	.	.
Cc1cccc(CN2CCCC(C(=O)Nc3ccc(-c4cscn4)cc3)C2)c1 (stereo unspecified)	4.6	.	.	.	.	.	.
Cc1ccnc(Nc2ccc(CCO)cc2)n1	4.8	/	.	11	.	9.5	5.6
Cc1ccnc(NC(=O)c2ccc(C(=O)c3ccccc3)cc2)c1	9.1	.	.	.	.	11	3.2
CCN(CC)c1ccc(C(=O)NNC(=O)c2cccn2C)cc1	5.1	4.7	.	11	.	6.1	5.5
Cc1ccccc1CN1CCCCC(NC(=O)c2cccc(C(F)(F)F)c2)C1=O (stereo unspecified)	.	/	.	.	.	/	/
CCC(C)C(=O)Nc1nc2ccc(OC)cc2s1 (stereo unspecified)	.	/	.	.	.	/	/
CCOC(=O)N1CCN(C(=O)C[C@H]2C[C@@]3(C(=O)OC)C(=C[C@H](C(C)(C)C)O[C@@H]3C)N(Cc3cccc4ccccc34)C2=O)CC1	.	/	.	.	.	/	/
COc1ccc(NC(=O)Nc2ccc(C)cc2OC(F)F)cc1OC	.	.	.	.	.	/	/
Cc1cccc(NS(=O)(=O)c2cccc(C(=O)NCC3(N4CCCCC4)CCCCC3)c2)c1	5.0	.	.	.	.	.	.
O[C@@H](Cc1ccccc1)[C@@H](/C=C/c1ccccc1)NCCc1ccccc1	.	/	.	.	.	/	/
COC(=O)[C@@]12CCCCC3=C1N(CCC3)C(=O)[C@H]2CC(=O)N1CCC(c2ccccc2)CC1	.	/	.	.	.	/	/
COc1ccc(N2CCN(C(=O)c3cc4c(s3)CCCCC4)CC2)cc1	4.5	.	.	.	.	.	.
c1coc(-c2nnc3n2N=C(c2ccc4c(c2)OCO4)CS3)c1	.	/	.	.	.	/	/
Cc1ccc(NC(=O)Nc2ccc3c(c2)OCO3)c(OC(F)F)c1	5.7	.	.	.	.	9.1	7.1
O=C1CC(c2ccc(S(=O)(=O)NCCOc3ccccc3)cc2)CN1 (stereo unspecified)	.	.	.	.	.	/	/
CCOCC(=O)NC1CCc2cc(OC(=O)COCC)c(OC)c(OC)c2-c2ccc(SC)c(=O)cc21 (stereo unspecified)	4.5	.	.	.	.	17	.
O=C(NCCC1=CCCCC1)c1ccc(F)cc1	6.4	.	.	11	.	18	6.3
Cc1ccc(C(=O)Nc2ncccc2O)o1	6.0	.	.	.	.	5.4	.
Cc1cnc(NC(=O)Nc2ccc(Cl)cc2)s1	6.0	.	5.8	.	.	14	6.8
COc1ccc(-c2csc(N3C(=N)SCC3=O)n2)cc1	6.9	.	6.4	13	.	16	7.4
C/C=C/c1ccc2c(c1)O[C@@H](CN(C)C(=O)c1ccc(F)cc1)[C@@H](C)CN([C@H](C)CO)S2(=O)=O	4.8	.	.	.	.	.	4.4
Cc1ccccc1NC(=O)c1ccc(-c2ccc(Cl)cc2Cl)o1	.	.	.	.	.	/	/
Cc1nc2cc(NC(=O)N3c4ccccc4CC3C)ccc2o1 (stereo unspecified)	5.2	.	6.0	.	1.2	6.8	4.1
CCCCNC(=O)O[C@H]1CC[C@@]23CCCN2C(=O)CCC[C@H]3[C@H]1CCC	/	/	.	.	.	/	/
